Measured values reported in PubChem BioAssay (NCATS).
Records with an inconclusive call do not appear. Activity calls are given as the source filed them. The call rests on the fitted dose curve; in most records, active means well fitted curve in the direction sought with a large enough effect; inconclusive means small, poorly fitted or top-dose-only effect, or another doubt; inactive means no such curve, though single readings can be large; an effect the other way counts as inactive or inconclusive.

How the values were obtained:
[1] = Cellular Toxicity (caspase-3) N2a (AID 665); conditions: N2a cells, luminescence, normalized: DMSO 0%, 10 µM staurosporine 100%; series mostly up to 92.2 µM;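 further: compound exposure lasted 16 h at 37 °C before readout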
Procedure, shortened: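 Concentration-response qHTS: compound-induced caspase-3/7 luminescence in N2a cells (16 h, 37 °C), relative to DMSO and 10 uM staurosporine controls; AC50 obtained using the standard Hill equation.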

[2] = Cellular Toxicity (caspase-3) NIH 3T3 (AID 666); conditions: NIH 3T3 caspase-3 activation, apoptosis/toxicity, 0% DMSO, 100% is 100 µM tamoxifen; series mostly up to 92.2 µM;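 further: caspase signal read after 16 h compound exposure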
Procedure, shortened: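 Activity: caspase-3/7 induction, NIH 3T3 cells, 16 hr treatment at 37°C, luminescent Caspase-Glo detection; AC50 via Hill equation.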

[3] = Cell Viability - LYMP2-001 (AID 921); conditions: LYMP2-001 lymphoblastoid cell viability; series mostly up to 92.2 µM; further: nearly all actives have a fitted effect of over 70% in size
Procedure, shortened: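 Cellular ATP loss read by luciferase luminescence after 24 h compound exposure at 37 C in complete medium. LYMP2-001 lymphoblastoid cells, 2500/well; qHTS concentration-response data fitted with Hill equation for AC50.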

[4] = Cell Viability - LYMP1-002 - Assay at 16 hr (AID 948); conditions: LYMP1-002 lymphoblastoid cell viability; series mostly up to 92.2 µM
Procedure, shortened: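 ATP luminescence (CellTiter-Glo) was measured after 16 hr compound exposure at 37 C of 2500 lymphoblastoid LYMP1-002 cells per well. Concentration-response curves were fitted with the Hill equation to give AC50.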

[5] = MultiTox-Fluor Cytotoxicity Assay - LYMP1-002 - Live Cells (AID 955); conditions: LYMP1-002 lymphoblastoid live-cell protease fluorescence viability; series mostly up to 46.1 µM
Procedure, shortened: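 In this qHTS viability format, lymphoblastoid cells (LYMP1-002, human) received compound for 16 hr at 37 C. Fluorogenic GF-AFC cleavage by viable cells was detected at 405/510 nm after 1 h at room temperature.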

[6] = MultiTox-Fluor Cytotoxicity Assay - LYMP1-003 - Dead Cells (AID 961); conditions: LYMP1-003 lymphoblastoid cells, dead-cell protease fluorescence; series mostly up to 92.2 µM; further: nearly all actives have a fitted effect of over 70% in size
Procedure, shortened: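 LYMP1-003 human lymphoblastoid cells (2500/well) exposed to compound 16 h at 37 C in complete medium; dead-cell protease read with bis-AAF-R110 fluorescence (Ex/Em 485/520) after 60 min at room temperature. Normalized to DMSO and 15 uM tetraoctylammonium bromide; AC50 from Hill fit.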

[7] = MultiTox-Fluor Cytotoxicity Assay - LYMP1-003 - Live Cells (AID 962); conditions: LYMP1-003 lymphoblastoid cells, MultiTox-Fluor live-cell protease fluorescence; series mostly up to 92.2 µM;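 further: cytotoxic hits lower the live-cell protease signal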
Procedure, shortened: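 Human lymphoblastoid line LYMP1-003 in complete culture medium, treated 16 hr with titrated compounds. Viable cells quantified via cell-permeant GF-AFC substrate fluorescence; AC50 derived by Hill fitting.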

[8] = Cell Viability - LYMP1-003 - Assay at 24 hr (AID 963); conditions: LYMP1-003 lymphoblastoid cell viability; series mostly up to 92.2 µM
Procedure, shortened: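 The lymphoblastoid line was treated with titrated compounds for 24 hours, and viable cell number estimated from luciferase-based ATP luminescence.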

[9] = Cell Viability - LYMP1-003 - Assay at 40 hr (AID 964); conditions: LYMP1-003 lymphoblastoid viability; series mostly up to 92.2 µM; further: nearly all actives have a fitted effect of over 60% in size
Procedure, shortened: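 Acute toxicity is scored as a concentration-dependent loss of intracellular ATP in LYMP1-003 cells (2500/well, complete medium) after 40 hr at 37 C, measured by CellTiter-Glo luminescence; AC50 values derive from standard Hill modelling.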

[10] = Cell Viability - LYMP2-003 (AID 965); conditions: LYMP2-003 lymphoblastoid cell viability; series mostly up to 92.2 µM;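 further: cells exposed to compounds for 24 h before reading; nearly all actives have a fitted effect of over 50% in size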
Procedure, shortened: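 CellTiter-Glo luminescence quantified ATP loss after 24 h compound treatment of LYMP2-003 lymphoblastoid cells at 37 C. Titration series were fitted with the standard Hill equation to give AC50.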

[11] = Cell Viability - LYMP2-005 (AID 967); conditions: LYMP2-005 lymphoblastoid cell viability; series mostly up to 92.2 µM
Procedure, shortened: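 LYMP2-005 human lymphoblastoid cells (2500/well) were treated with compounds for 24 h at 37 C. Intracellular ATP was then measured by CellTiter-Glo luminescence after 30 min at room temperature. AC50 values came from Hill-equation fits of qHTS concentration-response data.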

[12] = Cell Viability - LYMP2-009 (AID 968); conditions: LYMP2-009 lymphoblastoid cell viability; series mostly up to 92.2 µM; further: nearly all actives have a fitted effect of over 55% in size
[13] = Cell Viability - LYMP2-011 (AID 969); conditions: LYMP2-011 lymphoblastoid cells viability; series mostly up to 92.2 µM; further: nearly all actives have a fitted effect of over 60% in size
Procedure, shortened: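 Cells seeded at 2500 per well rest 5 hr before compound addition, then incubate 24 hr at 37 C. CellTiter-Glo reagent is added for 30 min at room temperature before luminescence detection.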

[14] = Cell Viability - LYMP2-013 (AID 970); conditions: LYMP2-013 lymphoblastoid cells viability; series mostly up to 92.2 µM; further: nearly all actives have a fitted effect of over 55% in size
Procedure, shortened: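 In complete culture medium, human lymphoblastoid cells were dosed for 24 hr at 37 C, with tetraoctylammonium bromide (6.4pM to 92 uM) as positive control. Viability reflects luciferase-based ATP signal; AC50 derived from concentration-response curves.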

[15] = Cell Viability - LYMP2-015 (AID 971); conditions: LYMP2-015 lymphoblastoid cell viability; series mostly up to 92.2 µM; further: nearly all actives have a fitted effect of over 55% in size
Procedure, shortened: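 AC50 values reflect Hill-model fits of ATP-based luminescence (CellTiter-Glo) from a human lymphoblastoid line, 2500 cells/well, treated 24 hr at 37 C.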

[16] = Cell Viability - LYMP2-017 (AID 972); conditions: LYMP2-017 lymphoblastoid cell viability; series mostly up to 92.2 µM;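 further: cells exposed to compound for 24 hours at 37 °C; nearly all actives have a fitted effect of over 55% in size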
Procedure, shortened: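 In this qHTS format, lymphoblastoid cells in complete medium receive test compound for a day at 37 C before ATP content is quantified by luciferase luminescence. Reported AC50 figures come from standard Hill-equation curve fitting.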

[17] = Cell Viability - LYMP2-019 (AID 973); conditions: LYMP2-019 lymphoblastoid cell line viability; series mostly up to 92.2 µM; further: nearly all actives have a fitted effect of over 55% in size
Procedure, shortened: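 AC50 values come from Hill-equation modelling of qHTS concentration-response curves, where viability is measured as luciferase-based ATP luminescence in the lymphoblastoid line after 24 hr compound exposure in complete culture medium.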

[18] = Cell Viability - LYMP2-021 (AID 974); conditions: LYMP2-021 lymphoblastoid cells viability; series mostly up to 92.2 µM
Procedure, shortened: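 In qHTS format, compounds are tested against 2500 lymphoblastoid cells per well for 24 h; viable cell number is inferred from ATP-driven luciferase light, and Hill-equation fitting yields AC50 values.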

[19] = Cell Viability - LYMP2-023 (AID 975); conditions: LYMP2-023 lymphoblastoid cell viability; series mostly up to 92.2 µM
Procedure, shortened: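 In this qHTS, ATP-based luciferase luminescence (CellTiter-Glo) is quantified in human lymphoblastoid cells after 24 hr compound treatment at 37 C; tetraoctylammonium bromide serves as positive control. Concentration-response curves are Hill-fitted to give AC50.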

[20] = Cell Viability - LYMP2-025 (AID 976); conditions: LYMP2-025 lymphoblastoid cell viability; series mostly up to 92.2 µM
Procedure, shortened: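 Luminescent ATP readout after 24 hr treatment of a human lymphoblastoid line (LYMP2-025, 2500 cells/well, 37 C). Reagent developed 30 min at room temperature; AC50 fitted with the Hill equation.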

Measured: Potency

COc1ccc(/C=C/c2cc(OC)cc(=O)o2)cc1
inactive: [1] | [2] | [3] | [4] | [5] | [6] | [7] | [8] | [9] | [10] | [11] | [12] | [13] | [14] | [15] | [16] | [17] | [18] | [19] | [20]

CCCCCCCCCCCCCC(=O)O
inactive: [1] | [2] | [3] | [4] | [5] | [6] | [7] | [8] | [9] | [10] | [11] | [12] | [13] | [14] | [15] | [16] | [17] | [18] | [19] | [20]

C=C(C)C1CC=C(C)C(O)C1 (stereo not given)
inactive: [1] | [2] | [3] | [4] | [5] | [6] | [7] | [8] | [9] | [10] | [11] | [12] | [13] | [14] | [15] | [16] | [17] | [18] | [19] | [20]

C=CCc1ccc(OC)c(OC)c1
inactive: [1] | [2] | [3] | [4] | [5] | [6] | [7] | [8] | [9] | [10] | [11] | [12] | [13] | [14] | [15] | [16] | [17] | [18] | [19] | [20]

C=CC(=C)CCC=C(C)C
inactive: [1] | [2] | [3] | [4] | [5] | [6] | [7] | [8] | [9] | [10] | [11] | [12] | [13] | [14] | [15] | [16] | [17] | [18] | [19] | [20]

COc1cc(/C=C/c2ccccc2)oc(=O)c1
inactive: [1] | [2] | [3] | [4] | [5] | [6] | [7] | [8] | [9] | [10] | [11] | [12] | [13] | [14] | [15] | [16] | [17] | [18] | [19] | [20]

O=C(O)c1ccccc1
inactive: [1] | [2] | [3] | [4] | [5] | [6] | [7] | [8] | [9] | [10] | [11] | [12] | [13] | [14] | [15] | [16] | [17] | [18] | [19] | [20]

CC1=C2[C@H](/C=C(\C)C(=O)O)CC[C@@H](C)[C@H]2CC1
inactive: [1] | [2] | [3] | [4] | [5] | [6] | [7] | [8] | [9] | [10] | [11] | [12] | [13] | [14] | [15] | [16] | [17] | [18] | [19] | [20]
